Test results from PubChem BioAssay (NCI).
This is part of a sample that, as a whole, favours compounds with a hit. Of some 83,000 tested, about 20% had one in any assay.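 Single-concentration screen, 48 h exposure, 96-well plates. Endpoint: percent growth. Below 10 = active.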 Active and inactive are the calls of the source.

Tests used:
Assay in all cases: NCI-60 one-dose screen, 48 h (100 = growth as untreated, 0 = no growth, -100 = all killed)
Settings in all cases: 10 µM unless noted
T-47D breast = tested on: T-47D breast
BT-549 breast = tested on: BT-549 breast
MDA-MB-435 melanoma = tested on: MDA-MB-435 melanoma
SW-620 colon = tested on: SW-620 colon
MCF7 breast = tested on: MCF7 breast
HCT-116 colon = tested on: HCT-116 colon
HCC-2998 colon = tested on: HCC-2998 colon
KM12 colon = tested on: KM12 colon

Measured: growth

Oc1ccc(C2c3ccccc3Oc3ccccc32)c2cccnc12
inactive: T-47D breast 31.1% | BT-549 breast 29.3% | MDA-MB-435 melanoma 27.3% | SW-620 colon 23.5% | MCF7 breast 17.4% | HCT-116 colon 20.1% | HCC-2998 colon 35.4%

CCCCCC(=O)Oc1ccc(/C(=C(\C)c2ccccc2)c2ccc(OCCN3CCCCC3)cc2)cc1
inactive: T-47D breast 37.3% | BT-549 breast 78.4% | MDA-MB-435 melanoma 85.9% | SW-620 colon 87.9% | MCF7 breast 27.7% | HCT-116 colon 56.6% | HCC-2998 colon 79.1% | KM12 colon 71.6%

CSc1nc2sc3cccc(Cl)c3n2c(=N)c1C#N
inactive: T-47D breast 83.9% | BT-549 breast 96.7% | MDA-MB-435 melanoma 104% | SW-620 colon 102% | MCF7 breast 88.4% | HCT-116 colon 101% | HCC-2998 colon 106% | KM12 colon 101%

COc1cc(OC)cc(C(=O)C[n+]2cccc3cc[nH]c32)c1
inactive: T-47D breast 100% | BT-549 breast 102% | MDA-MB-435 melanoma 99% | SW-620 colon 99.8% | MCF7 breast 94.2% | HCT-116 colon 97.6% | HCC-2998 colon 107% | KM12 colon 101%

CCN(CC)c1ccc(/C=N/NC(=O)CSc2nc3ccccc3c(=O)n2CCc2ccc(S(N)(=O)=O)cc2)c(O)c1
inactive: T-47D breast 13.9% | BT-549 breast 45.2% | MDA-MB-435 melanoma 31.9% | SW-620 colon 27% | MCF7 breast 11.1% | HCT-116 colon 10.7% | HCC-2998 colon 35.8% | KM12 colon 19.1%

CCOC(=O)c1ccc2c(c1)ncn2-c1ccc(NC(=O)Nc2cccc(C)c2)cc1
inactive: T-47D breast 31.2% | BT-549 breast 115% | MDA-MB-435 melanoma 77.6% | SW-620 colon 81.6% | MCF7 breast 54.7% | HCT-116 colon 57.2% | HCC-2998 colon 90.6% | KM12 colon 27.7%

COc1cc(/C=N/O)nc(-c2ccccn2)c1
inactive: T-47D breast 37.5% | BT-549 breast 33.7% | MDA-MB-435 melanoma 23.6% | SW-620 colon 27.4% | MCF7 breast 15.9% | HCT-116 colon 20.9% | HCC-2998 colon 26.4% | KM12 colon 23%

NC(=S)N1N=C(c2ccccc2)CC1c1cn(-c2ccccc2)nc1-c1ccc(OCc2ccccc2)cc1 (configuration not stated)
inactive: T-47D breast 95.2% | BT-549 breast 113% | MDA-MB-435 melanoma 109% | SW-620 colon 106% | MCF7 breast 97.3% | HCT-116 colon 88.5% | HCC-2998 colon 103% | KM12 colon 99.5%

O=C(/C(=C\c1ccc([N+](=O)[O-])cc1)S(=O)Cc1ccc(Cl)cc1)c1ccc(Cl)cc1 (configuration not stated)
inactive: T-47D breast 51.6% | BT-549 breast 94.6% | MDA-MB-435 melanoma 82.6% | SW-620 colon 28% | MCF7 breast 49% | HCC-2998 colon 80.4% | KM12 colon 73.8%
active: HCT-116 colon 4.9%

COc1ccc(/C=C/C(=O)Nc2cc(/C=C\c3cc(OC)c(OC)c(OC)c3)cc(OC)c2OC)cc1OC
inactive: SW-620 colon 35.2% | MCF7 breast 16.8% | HCT-116 colon 19.2% | HCC-2998 colon 55.6% | KM12 colon 17.1%
active: T-47D breast 6.43% | BT-549 breast 8.93% | MDA-MB-435 melanoma -35%

N/C(=N\C(N)=N\c1nc2ccccc2s1)c1cccc(Cl)c1
inactive: T-47D breast 46.9% | BT-549 breast 81.1% | MDA-MB-435 melanoma 99.3% | SW-620 colon 98.5% | MCF7 breast 69.9% | HCT-116 colon 73.8% | HCC-2998 colon 104% | KM12 colon 40.8%

Cc1cc2nc3c4ccc(Br)cc4n(CCN(C)C)c3nc2cc1C
inactive: T-47D breast 21.6% | BT-549 breast 57.5% | MDA-MB-435 melanoma 18.3% | HCC-2998 colon 17% | KM12 colon 23.8%
active: SW-620 colon 0.693% | MCF7 breast 0.513% | HCT-116 colon 9.24%

Cc1c(C)c([N+](=O)[O-])c(C)c([N+](=O)[O-])c1C
inactive: T-47D breast 113% | BT-549 breast 95.8% | MDA-MB-435 melanoma 115% | SW-620 colon 109% | MCF7 breast 97.3% | HCT-116 colon 105% | HCC-2998 colon 112% | KM12 colon 108%

CC1=CCC(OC(=O)C(C)(O)CCC(O)(C(=O)OC2(C)C=CC(O)(C(C)C)CC2)C(C)C)(C(C)C)CC1 (configuration not stated)
inactive: T-47D breast 93.9% | BT-549 breast 114% | MDA-MB-435 melanoma 104% | SW-620 colon 103% | MCF7 breast 97.9% | HCT-116 colon 101% | HCC-2998 colon 112% | KM12 colon 108%

O=C(Nc1ccccc1)Nc1ccc2cc3ccc(NC(=O)Nc4ccccc4)cc3nc2c1
inactive: BT-549 breast 86.2% | MDA-MB-435 melanoma 21.9% | MCF7 breast 27.2% | KM12 colon 38.9%
active: T-47D breast -3.77% | SW-620 colon -62.7% | HCT-116 colon -57.1% | HCC-2998 colon -28.9%

O=S(=O)(NCCNc1nccc(-c2c(-c3cccc(O)c3)nc3occn23)n1)c1ccc(C(F)(F)F)cc1
inactive: T-47D breast 79.2% | BT-549 breast 107% | MDA-MB-435 melanoma 45% | SW-620 colon 126% | MCF7 breast 67.2% | HCT-116 colon 90.1% | HCC-2998 colon 132% | KM12 colon 94.4%

O=C1Nc2cc(-c3ccc(NC(=O)c4ccccc4)cc3)ccc2/C1=C/c1ccc[nH]1
inactive: T-47D breast 35.7% | BT-549 breast 89.1% | MDA-MB-435 melanoma 99.5% | SW-620 colon 105% | HCT-116 colon 99.1% | HCC-2998 colon 99.8% | KM12 colon 68.7%
active: MCF7 breast 8.35%

COc1ccccc1NC(=O)C1CC(c2ccc(F)cc2)=NO1 (configuration not stated)
inactive: T-47D breast 93.9% | BT-549 breast 112% | MDA-MB-435 melanoma 103% | SW-620 colon 102% | MCF7 breast 90.8% | HCT-116 colon 103% | HCC-2998 colon 90.1% | KM12 colon 101%

COc1cc2c(c(O)c1Cl)C(=O)c1c(O)cc(C[C@H](C)O)cc1[C@H]2[C@H]1c2cc(C[C@H](C)O)cc(O)c2C(=O)c2c1cc(OC)c(Cl)c2O
inactive: T-47D breast 10.5% | BT-549 breast 17.2% | MDA-MB-435 melanoma 11.3% | SW-620 colon 17.8% | HCC-2998 colon 25.9% | KM12 colon 11.2%
active: MCF7 breast 7.74% | HCT-116 colon 9.53%

Cc1cccc(NC(=O)Nc2ccc(-c3ccc4c(c3)NC(=O)/C4=C\c3ccc[nH]3)cc2)c1
inactive: T-47D breast 39.1% | BT-549 breast 102% | MDA-MB-435 melanoma 78.8% | SW-620 colon 73% | MCF7 breast 15.3% | HCT-116 colon 72.7% | HCC-2998 colon 99% | KM12 colon 19.4%

CCCCCCCCCCCCCCCC[N+]1(C)CCN(SN2CC[N+](C)(CCCCCCCCCCCCCCCC)CC2)CC1
inactive: T-47D breast 102% | BT-549 breast 87.7% | MDA-MB-435 melanoma 95.7% | SW-620 colon 57.7% | MCF7 breast 76.9% | HCT-116 colon 31.6% | HCC-2998 colon 70% | KM12 colon 78.2%

CCCNC(=O)Oc1ccc(/C(=C(\C)c2ccccc2)c2ccc(OCCCN(C)C)cc2)cc1
inactive: T-47D breast 33.3% | BT-549 breast 83% | MDA-MB-435 melanoma 63% | SW-620 colon 90% | MCF7 breast 21.7% | HCT-116 colon 54.2% | HCC-2998 colon 64.8% | KM12 colon 67.2%

Oc1ccc(C(c2ccc(O)cc2)c2ccc(Br)cn2)cc1
active: T-47D breast -38.5% | BT-549 breast -42.6% | MCF7 breast -20.5% | HCC-2998 colon 3.49%
inactive: MDA-MB-435 melanoma 100% | SW-620 colon 102% | HCT-116 colon 19.4% | KM12 colon 16%

COc1cccc(-c2nc3occn3c2-c2ccnc(NCCNS(=O)(=O)c3cccc4ccccc34)n2)c1
inactive: T-47D breast 87.3% | BT-549 breast 105% | MDA-MB-435 melanoma 102% | SW-620 colon 113% | MCF7 breast 95.5% | HCT-116 colon 99.9% | HCC-2998 colon 132% | KM12 colon 93.8%

COc1cc2nc(-c3ccc(C(F)(F)F)cc3)cc(OCCCN3CCOCC3)c2cc1OC
active: MDA-MB-435 melanoma -26%
inactive: T-47D breast 16.2% | BT-549 breast 30.5% | SW-620 colon 25.9% | MCF7 breast 44.4% | HCT-116 colon 15.1% | HCC-2998 colon 43.4% | KM12 colon 27.5%

CC1(C)CC(O)CCCCCCOc2c(CN)cccc2NC(=O)c2nc(cnc2N)-c2ccc(cc2)S1(=O)=O (configuration not stated)
active: SW-620 colon -6.55% | MCF7 breast -16% | HCT-116 colon -63.6% | KM12 colon -10.7%
inactive: T-47D breast 66.2% | BT-549 breast 28.2% | MDA-MB-435 melanoma 20% | HCC-2998 colon 28.6%

COc1ccc(C/C(=C(\C)c2ccc(OCCN3CCCC3)cc2)c2ccc(OCCN3CCCC3)cc2)cc1
active: MDA-MB-435 melanoma -77.2% | SW-620 colon -35.4% | MCF7 breast -7%
inactive: T-47D breast 77.6% | BT-549 breast 85% | HCT-116 colon 24.9% | HCC-2998 colon 68.9% | KM12 colon 47.9%

NS(=O)(=O)c1ccc(CCN2C(=O)c3cc(Cl)c(Cl)cc3C2=O)cc1
inactive: T-47D breast 98.4% | BT-549 breast 109% | MDA-MB-435 melanoma 108% | SW-620 colon 110% | MCF7 breast 98.6% | HCT-116 colon 100% | HCC-2998 colon 90.2% | KM12 colon 100%

Cc1ccc(S(=O)(=O)NNC(=O)/C(=C\c2ccc(Cl)cc2)c2nc3ccccc3s2)cc1
inactive: T-47D breast 95% | BT-549 breast 106% | MDA-MB-435 melanoma 96.9% | SW-620 colon 93.6% | MCF7 breast 78.7% | HCT-116 colon 84.3% | HCC-2998 colon 103% | KM12 colon 96.6%

N#C/C(=C\c1ccc(Cl)cc1)n1nnc2cc(F)c(F)cc21
active: MDA-MB-435 melanoma 5.95% | SW-620 colon -15% | HCT-116 colon -11.6%
inactive: T-47D breast 19.8% | BT-549 breast 11.7% | MCF7 breast 12% | HCC-2998 colon 16.8% | KM12 colon 16.2%

Nc1c(S(=O)(=O)O)cc2c3c(cccc13)C(=O)OC2=O
inactive: T-47D breast 96% | BT-549 breast 104% | MDA-MB-435 melanoma 102% | SW-620 colon 99.8% | MCF7 breast 94.8% | HCT-116 colon 98.6% | HCC-2998 colon 102% | KM12 colon 92.5%
